PubChem BioAssay AID504339 (National Center for Advancing Translational Sciences (NCATS), 2011)
The whole screen tested about 390,000 compounds, of which about 17,000 (4.4%) were called active. Another 8% or so got no clear call; they are omitted. Shown is part of a subset that was picked to be rich in actives. Values without a mark were called inactive. Calls come from the whole dose curve; as a rule, active = well fitted inhibition curve with a large enough effect; inconclusive = small, poorly fitted or top-dose-only effect; inactive = no such curve, though single readings can be large or run the other way.

Each compound was assayed against Lysine-specific demethylase 4A (Homo sapiens) (UniProt O75164) (assay: qHTS Assay for Inhibitors of JMJD2A-Tudor Domain). Conditions: AlphaScreen JMJD2A-Tudor / H3K4me3 peptide binding; series mostly up to 114 µM; activity change, negative = inhibition: at the top concentration.
Lysine-specific demethylase 4A (Homo sapiens), sequence (O75164 whole entry, looked up, the tested form may be a part): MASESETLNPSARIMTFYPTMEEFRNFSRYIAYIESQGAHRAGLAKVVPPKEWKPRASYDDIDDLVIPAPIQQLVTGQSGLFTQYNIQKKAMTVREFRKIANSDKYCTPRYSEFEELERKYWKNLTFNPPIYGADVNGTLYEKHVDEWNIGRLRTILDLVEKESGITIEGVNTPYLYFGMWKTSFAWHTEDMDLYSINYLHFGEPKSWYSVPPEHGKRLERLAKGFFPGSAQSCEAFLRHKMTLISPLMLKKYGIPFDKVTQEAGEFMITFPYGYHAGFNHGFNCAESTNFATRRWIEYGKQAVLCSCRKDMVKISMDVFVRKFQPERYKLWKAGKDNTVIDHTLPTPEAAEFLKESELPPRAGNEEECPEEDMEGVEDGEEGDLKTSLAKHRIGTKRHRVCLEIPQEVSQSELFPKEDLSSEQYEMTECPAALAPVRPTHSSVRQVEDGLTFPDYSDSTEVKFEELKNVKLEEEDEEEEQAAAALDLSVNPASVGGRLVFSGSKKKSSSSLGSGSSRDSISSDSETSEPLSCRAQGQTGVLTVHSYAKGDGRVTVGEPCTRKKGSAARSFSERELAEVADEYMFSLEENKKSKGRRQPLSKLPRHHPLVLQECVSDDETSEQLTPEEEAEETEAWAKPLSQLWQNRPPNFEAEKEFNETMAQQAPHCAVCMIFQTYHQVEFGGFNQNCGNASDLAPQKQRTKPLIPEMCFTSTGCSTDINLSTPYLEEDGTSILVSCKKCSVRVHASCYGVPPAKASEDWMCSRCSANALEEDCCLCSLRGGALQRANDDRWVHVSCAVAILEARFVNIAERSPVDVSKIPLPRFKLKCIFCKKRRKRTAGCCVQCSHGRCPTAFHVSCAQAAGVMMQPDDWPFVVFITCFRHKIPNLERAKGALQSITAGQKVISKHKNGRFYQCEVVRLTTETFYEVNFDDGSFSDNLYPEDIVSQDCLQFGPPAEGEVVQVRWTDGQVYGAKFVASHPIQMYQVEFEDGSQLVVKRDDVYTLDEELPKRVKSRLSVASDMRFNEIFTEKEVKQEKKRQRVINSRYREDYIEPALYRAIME
% is set by controls: 0 for no effect and ±100 for the full control effect; potency is the fitted concentration of half-maximal effect.
Note: nearly all actives have a fitted effect of over 50% in size.

Row | SMILES | activity change, negative = inhibition | Potency
1 | COc1ccc(-c2cc(-c3ccc(F)cc3)nc3c2COc2ccccc2-3)cc1 | 13.4% | –
2 | CC1CN(C(=O)N2CCC(C(=O)NCc3cccs3)CC2)c2ccccc2O1 (centres undefined) | 0% | –
3 | CCOC(=O)CN1C(C(=O)c2ccccc2)=C(OC(=O)C(C)(C)C)c2ccccc2S1(=O)=O | -18.2% | –
4 | O=C(N/N=C/c1ccc(Cl)cc1)c1nc2ccc([N+](=O)[O-])cc2c(=O)[nH]1 | – | 28.2 µM (active)
5 | O=C1Cc2cc(S(=O)(=O)Nc3ccc(OC(F)(F)F)cc3)cc3c2N1CCC3 | -14.3% | –
6 | O=C(Nc1ccc(OC(F)(F)F)cc1)C1CCCN(S(=O)(=O)c2ccc(Br)s2)C1 (centres undefined) | -1.71% | –
7 | CCOC(=O)CNC(=O)c1cc2c(=O)n3cccc(C)c3nc2s1 | 6.48% | –
8 | O=C(Nc1nonc1-c1ccc(Cl)cc1)c1ccco1 | -1% | –
9 | CC(=O)c1ccc(NC(=O)C2CC(=O)Nc3nc4ccccc4n32)cc1 (centres undefined) | -17.3% | –
10 | COc1ccccc1CNC(=O)C(=O)NCC(c1cccs1)S(=O)(=O)c1cccs1 (centres undefined) | -17.5% | –
11 | O=[N+]([O-])c1ccccc1/C=C/CN1CCC(O)CC1 | – | 8.91 µM (active)
12 | O=C(COc1ccccc1Cl)Nc1ccc2nc(SCC(=O)N3CCCC3)sc2c1 | -12.6% | –
13 | O=C(CCC(=O)N/N=C/c1ccc(Br)o1)N/N=C/c1ccc(Br)o1 | -12.7% | –
14 | COc1cc(C)ccc1OCCSc1nc2ccc(NC(=O)c3ccc(C)cc3)cc2s1 | 5.63% | –
15 | COc1ccc(N(C)C(=O)C2CCN(S(=O)(=O)c3cc(Br)cc4c3N(C(C)=O)CC4)CC2)cc1 | -15% | –
16 | O=C(CNCCC1=CCCCC1)Nc1ccccc1N1CCCCCC1 | – | 56.2 µM (active)
17 | Cc1ccc(NC(=O)CSc2nc3c(c(=O)[nH]2)CN(Cc2ccc4c(c2)OCO4)CC3)cc1C | -2.32% | –
18 | COc1ccc(Cn2ccn(CC(=O)Nc3cc(C)ccc3C)c(=O)c2=O)cc1 | -11.5% | –
19 | COc1ccc(-n2c(=O)c3ccccc3n(Cc3ccccc3Cl)c2=O)cc1 | -5.46% | –
20 | Cc1nc(N2CCOCC2)c2c(C(=O)NCc3cccc(Cl)c3)c(C)oc2n1 | 6.15% | –
21 | Cc1ccc(OCC(O)CN2CCN(CC(O)COc3ccc(C)cc3Cl)CC2)c(Cl)c1 (centres undefined) | 4.49% | –
22 | Cc1ccc(NC(=O)C(=O)NCC(c2cccnc2)N2CCOCC2)cc1 (centres undefined) | -0.987% | –
23 | Cc1cccc(NC(=O)Cn2c(=O)n(CCC(C)C)c(=O)c3cccnc32)c1 | -9.45% | –
24 | Cc1ccccc1CN1CCC(CNC(=O)c2cc3ccc4cccnc4c3[nH]2)CC1 | -27.2% | –
25 | Cc1ccccc1-c1nc2scc(CCNC(=O)C(=O)Nc3ccc(F)cc3F)n2n1 | 6.39% | –

Row | SMILES | activity change, negative = inhibition | Potency
26 | CC(=O)O[C@H]1c2ccccc2-c2ccccc2[C@@H]1OC(C)=O | 11% | –
27 | COc1cccc(-c2cc(C(=O)Nc3ccc(C)cc3)[nH]n2)c1 | -15.5% | –
28 | COc1ccc(C2Nc3cccc(OC)c3C(=O)N2Cc2ccccc2)cc1COc1ccc(NC(C)=O)cc1 (centres undefined) | – | 56.2 µM (active)
29 | COc1ccc2nc(N3C(=O)C(O)=C(C(=O)c4ccco4)C3c3ccco3)sc2c1 (centres undefined) | – | 0.794 µM (active)
30 | COc1ccc2cc(C3=CC(=O)C[C@H](c4ccc5c(c4)OCO5)C3)ccc2c1 | -26.8% | –
31 | COc1ccc(N2CC(NS(=O)(=O)c3ccc4ccccc4c3)CC2=O)cc1 (centres undefined) | -0.687% | –
32 | C=CCN(C(=O)c1cc(C)cc(C)c1)C1(C(=O)Nc2ccccc2)CCN(C(C)C)CC1 | -22.4% | –
33 | Cc1csc(Nc2ccc(Cl)cc2)[n+]1-c1ccc(Cl)cc1 | – | 14.1 µM (active)
34 | CCOc1ccc(NC(=O)c2cn(C3CCCCC3)c(=O)c3c2c2ccccc2n3C)cc1 | -11% | –
35 | CC1=C(C(=O)OCC2CCCCC2)C(c2c(F)cccc2Cl)CC(=O)N1 (centres undefined) | 3.42% | –
36 | COc1ccc(CN2CCC(=O)c3ccccc3S2(=O)=O)cc1 | -16.6% | –
37 | COc1cc(NC(=O)COC(=O)c2ccc([N+](=O)[O-])s2)cc(OC)c1OC | -28.9% | –
38 | CCN1CCN(C(C(=O)NC2CCCC2)c2cc3c(cc2[N+](=O)[O-])OCO3)CC1 (centres undefined) | -10.4% | –
39 | Cc1ccc(CN(C(=O)COc2ccc(Cl)cc2C)C2CCS(=O)(=O)C2)o1 (centres undefined) | – | 11.2 µM (active)
40 | COc1ccc(-c2ccc(CNCCCN3CCOCC3)o2)cc1Cl | -20% | –
41 | CCc1ccccc1NC(=O)c1ccc(F)c(S(=O)(=O)NC2CCCCCC2)c1 | -4.28% | –
42 | Cc1cc(F)ccc1S(=O)(=O)N1CCCOC1CNC(=O)C(=O)NCCC1=CCCCC1 (centres undefined) | -9.67% | –
43 | CC1CCC2(CC1)N=C(c1ccccc1)C(=O)N2CC(=O)Nc1ccc(F)c(Cl)c1 (centres undefined) | -12.8% | –
44 | Cc1ccc(Oc2c(C(F)(F)F)oc3c(CN4CCCCC4)c(O)ccc3c2=O)cc1 | -11.8% | –
45 | Cc1cccc(NS(=O)(=O)c2ccc(C)c(C(=O)NCC(c3ccccc3)N(C)C)c2)c1 (centres undefined) | -21.5% | –
46 | COC(=O)c1ccccc1NC(=O)Cn1c(=O)cc(C)c2c(C)nn(-c3cccc(Cl)c3C)c21 | -9.33% | –
47 | Fc1ccc(-c2ccc(CNCc3ccccn3)o2)cc1Cl | – | 63.1 µM (active)
48 | Cc1ccc(C(=O)Nc2ccc(OCc3cc(=O)n4c5c(sc4n3)CCCC5)cc2)cc1 | 6.29% | –
49 | CCOC(=O)c1cc(OC(=O)c2ccccc2Cl)n(-c2ccccc2)n1 | -17.1% | –
50 | CC(C)(C)n1c(=O)[nH]c2c(c1=O)CCC2 | 4.4% | –

Row | SMILES | activity change, negative = inhibition | Potency
51 | COCCNC(=O)c1ccc2c(c1)N=C(C)c1cc(C)ccc1S2 | -22.3% | –
52 | CCN1CCc2nc3sc(C(=O)Nc4ccccc4OC(F)(F)F)c(N)c3cc2C1 | -23.5% | –
53 | CC(NS(=O)(=O)c1ccc(OCC(=O)N2CCCC2)cc1)c1ccccc1 (centres undefined) | -20% | –
54 | CCCn1c(NCc2ccc(N(CC)CC)cc2)nc2ccccc21 | – | 39.8 µM (active)
55 | CCc1ccc(S(=O)(=O)Nc2ccc(C)c(NS(C)(=O)=O)c2)cc1 | 8.31% | –
56 | CC(=O)N1CCCc2cc(S(=O)(=O)N3CCC(C(=O)NC4CCCCC4)CC3)ccc21 | -7.74% | –
57 | CN(C)CCCn1c(-c2ccc(Cl)cc2)csc1=Nc1ccccc1 | – | 39.8 µM (active)
58 | O=C(Cn1c(=O)n(Cc2cccs2)c(=O)c2cccnc21)Nc1ccc(F)cc1 | -9.09% | –
59 | Cc1ccnc(-n2sc3ccccc3c2=O)n1 | – | 6.31 µM (active)
60 | CC(C)c1ccc(NC(=O)c2cc(S(=O)(=O)N3CCc4ccccc4C3)ccc2F)cc1 | -12.2% | –
61 | CCOc1cc(/C=N/Nc2cc(C)nc3ccc(C)cc23)ccc1O | -3.74% | –
62 | CCOc1ccc(N2C(=O)CN(c3cccc4ccccc34)C2=S)cc1 | – | inactive
63 | CCc1ccc(S(=O)(=O)N/N=C\c2ccc([N+](=O)[O-])o2)cc1 | – | 50.1 µM (active)
64 | Cc1ccccc1CSc1nc2c([nH]c3ccccc32)c(=O)n1C | -7.74% | –
65 | Cc1ccc(CNC(=O)c2c(O)nc3c(C)cccn3c2=O)cc1 | -3.64% | –
66 | COc1ccc(OCC(=O)OCCN(C)C)cc1 | 1.03% | –
67 | CCOC(=O)c1c(C)[nH]c(C)c1S(=O)(=O)N1CCC(C(=O)Nc2ccc(C)c(Cl)c2)CC1 | 1.95% | –
68 | CCC(C)[C@@H](C(=O)N1CCNCC1)n1cc(CCCCN)nn1 (some centres undefined) | -14.4% | –
69 | COc1ccc(OCCn2cc(C(=O)C3CCCCC3)c3ccccc32)cc1 | 4.12% | –
70 | CC(NC(=O)c1ccco1)C(=O)Nc1nc(-c2ccccn2)cs1 (centres undefined) | – | 44.7 µM (active)
71 | O=C(CC1SC(N2CCOCC2)=NC1=O)Nc1ccccc1F (centres undefined) | -19% | –
72 | CC(C)(C)C(=O)OCc1nc(-c2ccc(O)c(O)c2)cs1 | – | 3.55 µM (active)
73 | COc1ccc(CNc2nc(-c3ccc(Cl)cc3)nn2C(=O)c2ccccc2)cc1 | 19.2% | –
74 | CCOC(=O)Cn1c(=O)n(C2CCCCC2)c2nc(-c3cccc(OC)c3)nc(C(N)=O)c21 | 6.39% | –
75 | O=C(NC1CCN(C(=S)Nc2ccc(Cl)cc2)CC1)C1CCCCC1 | -8.8% | –

Row | SMILES | activity change, negative = inhibition | Potency
76 | Cc1cc(C)cc(NC(=O)CCS(=O)(=O)c2cc3c4c(c2)CCN4C(=O)CC3)c1 | 4.55% | –
77 | CCOC(=O)c1ccc(NC(=O)CCS(=O)(=O)c2ccc(C)cc2)cc1 | -3.88% | –
78 | COc1ccc(Cn2cc(C(=O)c3ccc(C)cc3)c(=O)c3cc(OC)c(OC)cc32)cc1 | -31.3% | –
79 | O=C(NCCc1ccc(Cl)cc1)c1ccc2c(c1)N(Cc1ccc(F)cc1)C(=O)CS2 | -13.5% | –
80 | COc1cc(OC)c(NC(=O)c2cc(S(=O)(=O)N3CCCC3)cn2C)cc1Cl | -13.5% | –
81 | CCNS(=O)(=O)c1ccc(NC(=O)CSc2nc(-c3ccco3)cc(C(F)(F)F)n2)cc1 | -13.4% | –
82 | CCOc1cc(/C=N/NC(=O)c2cccc(S(=O)(=O)N3CCOCC3)c2)ccc1OCC(=O)N(C)C | -1.7% | –
83 | COc1ccc(CNc2nc(-c3ccc(Cl)cc3)nn2S(=O)(=O)c2ccc(C)cc2)cc1 | -7.22% | –
84 | O=C(CSc1n[nH]c(-c2ccccc2)n1)N1CCCCC1 | 4.87% | –
85 | Cc1nc([N+](=O)[O-])cn1CC(=O)Nc1ccc2c(c1)OCO2 | -9.8% | –
86 | CCOc1ccc(OCC)c(NC(=O)CN(C)S(=O)(=O)c2cccc3nsnc23)c1 | – | 50.1 µM (active)
87 | CC(=O)Nc1ccccc1NC(=O)c1cc(C)cc(C)c1 | – | 11.2 µM (active)
88 | NS(=O)(=O)c1ccc(NC(=O)COc2ccc(S(=O)(=O)NC3CCCCC3)cc2)cc1 | 3.78% | –
89 | Cc1nnc(SCC(=O)NNC(=O)c2ccc(Cl)cc2)n1CC1CCCO1 (centres undefined) | -2.01% | –
90 | O=C(NCCCNCc1ccccc1)c1ccc(/C=N/O)nc1 | – | 7.94 µM (active)
91 | Cc1ccc(-c2nnc(Nc3cccc(Br)c3)c3ccccc23)cc1S(=O)(=O)NCC1CCCO1 (centres undefined) | -10% | –
92 | Brc1ccccc1/C=N/Nc1nc2ccccc2o1 | -17.8% | –
93 | Cc1nc(-c2ccccc2)sc1C(=O)/C=C/N(C)C | – | 44.7 µM (active)
94 | CCCc1cc(=O)n2[nH]c(NCc3ccc(CC)cc3)nc2n1 | -20.5% | –
95 | CC1=C(C)CC2C(=O)N(c3cccc4ccccc34)C(=O)C2C1 (centres undefined) | – | 56.2 µM (active)
96 | Cc1ccc(CN2COc3cc(C)c4c(oc(=O)c5ccccc54)c3C2)cc1 | -22.6% | –
97 | O=C(CCc1nc(CN2CCN(S(=O)(=O)c3ccc(Br)cc3)CC2)no1)N1CCCCC1 | -15.9% | –
98 | O=C(Nc1ccc(S(=O)(=O)N2CCCCC2)cc1)C1CC(=O)N(c2ccc(F)cc2)C1 (centres undefined) | -18.6% | –
99 | Cc1ccccc1CN1C[C@@H]2C[C@@H](c3ccc4nsnc4c3)N3CCC[C@@]23C1=O | -34.2% | –
